Compound activity from PubChem.
Rows were chosen to be rich in hits. Some 3.9% of all compounds tested hit in one or more screens of this group.
Vc quorum ag – inducers of Vibrio cholerae quorum light production without autoinducers; activation, % at 18.7 µM; AID 588436; 0.16% of 350,000 active; V. cholerae BH1578 lux reporter, luminescence, 6 h; in the data active = activation mostly above about 9.7%, no sharp cut-off
SARS 3CLpro inh – SARS-CoV 3CLpro protease inhibition | 0.14% of 290,000 active | recombinant SARS-CoV 3CLpro, quenched FRET peptide cleavage | inhibition, % at 6 µM | P0C6X7; in the data active = inhibition above about 12%
GDH-TPI counter-1 – counter-screen for M. tuberculosis FBA inhibitors: GDH-TPI coupled enzymes. GDH-TPI coupled enzyme counterscreen, NADH absorbance. inhibition, % at 4.8 µM. 1.2% of 360,000 active. AID 588335; in the data active = inhibition above about 30%;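 note: 0% = DMSO wells and 100% = wells lacking the enzyme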
PrPC TRFRET – cell surface PrPC inhibition, primary TR-FRET screen; TR-FRET read-out; inhibition, % at 13.8 µM; P04156; 0.43% of 370,000 active; in the data active = inhibition above about 24%; note: 0% = median of the test wells and 100% = reference compound wells
FBA Mtb inh – inhibits M. tuberculosis FBA enzyme | purified M. tuberculosis FBA, fluorescence read-out | 2.3% of 360,000 active | inhibition, % at 1 µM | P9WQA3 | AID 588726;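 note: 0% = vehicle and 100% = reference inhibitor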
Target sequence (P9WQA3 whole entry, looked up): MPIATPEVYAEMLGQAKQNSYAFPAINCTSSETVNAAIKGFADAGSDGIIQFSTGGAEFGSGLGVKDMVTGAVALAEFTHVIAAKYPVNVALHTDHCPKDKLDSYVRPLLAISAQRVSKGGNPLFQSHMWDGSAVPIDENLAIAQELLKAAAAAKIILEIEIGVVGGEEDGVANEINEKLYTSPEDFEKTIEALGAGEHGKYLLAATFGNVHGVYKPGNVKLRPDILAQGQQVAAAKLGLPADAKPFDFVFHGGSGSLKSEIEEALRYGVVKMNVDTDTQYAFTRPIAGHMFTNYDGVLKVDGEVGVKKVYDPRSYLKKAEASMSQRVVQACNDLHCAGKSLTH
Mtb FBA inh conf – confirmation of M. tuberculosis fructose-bisphosphate aldolase inhibitors; inhibition, % at 1 µM; AID 651616; 78% of 5,600 active; shares compounds with FBA Mtb inh; purified M. tuberculosis FBA, fluorescence read-out;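 note: 0% = vehicle wells and 100% = reference inhibitor wells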
GDH-TPI counter-2 – counter-screen for M. tuberculosis FBA inhibitors: GDH-TPI coupled enzyme inhibition | shares compounds with FBA Mtb inh | GDH-TPI coupled enzyme counterscreen, fluorescence | inhibition, % at 1 µM | 81% of 5,600 active | AID 652141; in the data active = inhibition above about 10%
GDH-TPI dose – inhibits GDH-TPI coupling enzymes in dose response | shares compounds with FBA Mtb inh | GDH-TPI coupled enzyme assay, fluorescence, artifact counterscreen | IC50, µM | 79% of 170 active | AID 652145; call rule not given here
Numbers without * were called inactive; i = inactive; / = no result given; + = active, no number. Cut-off read from the data, not from the text of the source, unless noted: active = inhibition above about 27%; inactive = the rest.

SMILES | Vc quorum ag | SARS 3CLpro inh | GDH-TPI counter-1 | PrPC TRFRET | FBA Mtb inh | Mtb FBA inh conf | GDH-TPI counter-2 | others
COC(=O)C1=C(C)NC2=C(C(=O)CCC2)C1c1cccc(C)n1 (centres undefined) | i | -5 | 4 | -4 | 28* | 147* | 121*
CCOc1ccc(NC(=S)N(C)C)cc1 | i | 1 | -6 | 8 | -1 | / | /
Cc1ccc(CN2C(=O)c3ccccc3NC2c2ccccn2)cc1 (centres undefined) | 0 | -1 | -5 | -3 | 31* | 63* | 51*
CCOC(=O)c1c(C)nc(C)c(C(=O)OCC)c1-c1ccccc1 | 1 | 2 | -10 | / | -4 | / | /
O=C(N/N=C\c1ccc[nH]1)c1cncc(Br)c1 | -6 | 0 | 26 | -7 | 4 | / | /
CCCCn1c(N)c(N(CCOC)C(=O)c2ccc(S(=O)(=O)N3CCC(C)CC3)cc2)c(=O)[nH]c1=O | 0 | / | 10 | -1 | -1 | / | /
C[C@H](NC(=O)[C@@H]1CSC2c3ccccc3C(=O)N21)C(=O)NCc1c(F)cccc1Cl (some centres undefined) | 0 | 1 | 1 | 6 | 4 | / | /
CC(=O)c1c(OCC(=O)O)ccc2c(C)cc(=O)oc12 | -5 | 2 | 17 | 5 | 6 | / | /
Nc1nnc(-c2ccncc2)s1 | i | 1 | 9 | -1 | 52* | 5 | -1
CC(NC(=O)c1c(N)[nH]c(C(=O)c2ccccc2)c1-c1ccccc1Br)c1cccc2ccccc12 (centres undefined) | / | / | / | -7 | / | / | /
CNS(=O)(=O)c1cc(S(=O)(=O)NC)c2cccc3c2c1NC3=O | 0 | -9 | 23 | -37 | 31* | 92* | 77*
CNc1cncc(-c2cc(C)c(O)c(C)c2)n1 | 1 | / | 15 | 13 | 20 | / | /
COc1ccccc1-c1cc2ccccc2[nH]1 | 0 | -5 | 12 | 0 | 90* | 49* | 27*
Nc1c(C(=O)NCC2CCCO2)c2nc3ccccc3nc2n1Cc1ccco1 (centres undefined) | -1 | 9 | 2 | -8 | 86* | -3 | -7
CSc1nc2c(c(=O)[nH]1)C(c1ccccc1)C1=C(CC(C)(C)CC1=O)N2 (centres undefined) | 0 | 2 | 6 | -3 | 29* | 68* | 45*
COc1ccc2c(c1)sc1nc(=O)ccn12 | i | -6 | -12 | 1 | 49* | 117* | 106*
NC(=O)/C(=N\OC(=O)c1ccco1)c1nc(-c2ccc(Br)cc2)cs1 | 0 | -1 | 12 | -10 | -3 | / | /
O=c1c2cc(N3CCOCC3)ccc2[nH]c(=S)n1CCCN1CCCC1 | 0 | 1 | 27 | -8 | 5 | / | /
COc1ccc(/C=N/NC(=O)c2ccoc2C)cc1CN1CCN(c2ccc(F)cc2)CC1 | i | 1 | 0 | -6 | -2 | / | /
Nc1c(C(=O)NCc2ccco2)c2nc3ccccc3nc2n1CCN1CCCCC1 | 0 | -2 | 18 | -6 | 91* | 13 | 5 | GDH-TPI dose=1.6*
O=c1c(-c2ccc(Br)cc2)coc2c(CN3CCCCC3)c(O)ccc12 | i | -2 | 2 | -1 | 31* | 7 | -3
Cc1cc(C)c2c(N)c(C(=O)NN3CC(=O)N(c4ccccc4)CC3=O)sc2n1 | -1 | 6 | 2 | 1 | 57* | 188* | 129*
CCC(C)N(C(=O)CSc1nnc(-c2cccnc2)n1C1CCCCC1)C(C)CC (centres undefined) | / | / | / | -2 | / | / | /
Cn1c(NC(=O)c2ccc(F)cc2)nc2ccccc21 | i | 0 | 15 | -5 | -1 | / | /
Cc1c(C(=O)OCC(=O)NCCN2C(=O)CSC2=O)oc2c1ccc1ccccc12 | 0 | -1 | 12 | 3 | 63* | 160* | 134*
SMILES | Vc quorum ag | SARS 3CLpro inh | GDH-TPI counter-1 | PrPC TRFRET | FBA Mtb inh | Mtb FBA inh conf | GDH-TPI counter-2 | others
CN(C)c1ccc(-c2ccnc3c2CC(C)(C(=O)NCc2cccs2)O3)cc1 (centres undefined) | i | / | 19 | 8 | 40* | 32* | 9 | GDH-TPI dose=1*
CC(=O)Nc1cnc(-c2ccc3c(c2)OCO3)cn1 | 3 | / | 14 | -6 | 1 | / | /
COc1ccc2c(c1)cc(C(=O)N[C@H](C(=O)N1CCC[C@H]1C(=O)O)C(C)C)n2C | -1 | 7 | 11 | 1 | 106* | 159* | 113*
COc1ccc(-c2nc3ccc(C(=O)NCCCN4CCOCC4)cc3nc2-c2ccc(OC)cc2)cc1 | 0 | 7 | -7 | -41 | 5 | / | /
CCn1c(SC)nnc1-c1ccc(S(=O)(=O)N2CCCCC2)cc1 | -1 | 2 | 10 | 6 | 28* | 42* | 34*
CCCN(CCC)C(=O)c1cc2c(=O)n3cccc(C)c3nc2s1 | i | 0 | 24 | -4 | 30* | 137* | 98*
CCOC1=C2[C@H](c3ccc(CC)cc3)N(S(=O)(=O)c3ccc(C)cc3)C[C@H]2C(C#N)(C#N)C(C#N)(C#N)C1 | / | / | / | -1 | -2 | / | /
CN(C)c1ccc(P(=O)(OC2CCCCC2)C(O)c2ccccn2)cc1 (centres undefined) | -1 | 6 | 7 | -6 | 68* | 73* | 79*
Cc1ccc(-c2nc3ncccc3o2)cc1NC(=O)C(C)C | 0 | -5 | 11 | 0 | 55* | 18 | 9
O=C1c2cccc3cccc(c23)C(=O)N1Cc1ccccn1 | i | / | 17 | -35 | 32* | 61* | 37*
COc1ccc(NS(=O)(=O)c2cccc(C(=O)NCC(c3cccs3)N3CCOCC3)c2)cc1 (centres undefined) | 0 | / | -4 | 4 | 1 | / | /
CC(C)(C)OC(=O)N1CCN(C(=O)Nc2ccc3c(c2)OCCO3)CC1 | 0 | -2 | 0 | 3 | -2 | / | /
O=C1NC(=O)c2cc3ccccc3cc21 | i | / | 3 | -7 | 37* | 34* | 24*
Cc1ccc(/C=C/c2nnc(-c3ccccc3)o2)cc1 | 0 | 1 | 25 | 1 | 1 | / | /
COc1ccc(NC(=O)NNC(=O)c2ccc3ccccc3c2O)c(OC)c1 | i | -1 | 4 | 9 | 40* | 52* | 44*
N#Cc1nc(-c2ccco2)oc1NCCCn1ccnc1 | 0 | 2 | 2 | -6 | 60* | 121* | 93*
c1ccc(-c2nnc(-c3ccccn3)c(-c3ccccn3)n2)nc1 | i | 0 | 13 | -16 | -2 | / | /
Cc1cc(Nc2ccc(O)cc2)n2c(nc3ccccc32)c1C#N | 3 | 0 | -1 | 1 | 4 | / | /
CCOc1ccc(C2C(C#N)=C(N)SC(N)=C2C#N)cc1OC | / | 1 | / | / | / | / | /
N#Cc1cc2c([nH]c1=O)CCCC2 | i | 1 | 5 | 6 | 68* | 97* | 91*
